KCNQ2 pot – potentiators of rat KCNQ2 potassium channel; AID 2239, 2010; CHO-K1 KCNQ2, FluxOR thallium flux fluorescence; stronger effect = higher value; Potassium voltage-gated channel subfamily KQT member 2 (Rattus norvegicus), O88943; B-score at 10 µM; 0.54% of 310,000 active;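 active = fluorescence ratio B-score at least 3 SD of library B-scores, with initial fluorescence B-score within 3 of them, cut at about 5.3 in these data; same plate scores as AID 2156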;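 note: B-score of peak minus minimum over baseline fluorescence ratio after K+ and Tl+ stimulus; positive B-score means potentiation of KCNQ2 with more thallium influx and brighter signal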
KCNQ2 block – rat KCNQ2 potassium channel inhibitors, primary screen, cell-based, CHO-K1, FluxOR thallium flux, B-score. Potassium voltage-gated channel subfamily KQT member 2 (Rattus norvegicus), O88943. 20 min; stronger effect = lower value. B-score at 10 µM. 1.1% of 310,000 active;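 active = fluorescence ratio B-score at most minus 3 library SDs, with starting brightness B-score within 2 library SDs, cut at about -5.5 in these data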
A number is an active result. An excerpt weighted towards active compounds, which were near 1.6% of everything screened.

Cc1cc(F)ccc1S(=O)(=O)Nc1ccccc1C(=O)Nc1ccccc1N1CCOCC1 was read as KCNQ2 block inactive.
For CCOC(=O)Cn1c2c(c(=N)c3ccccc31)CCC2 the results were KCNQ2 pot inactive and KCNQ2 block inactive.
O=C(CC(C(=O)O)c1ccc(Cl)cc1)c1ccccc1 (centres undefined) was read as KCNQ2 block inactive.
CCOC(=O)c1ccc(N2CCN(c3ccccc3F)CC2)c(NC(=O)Nc2ccccc2)c1 was read as KCNQ2 pot inactive and KCNQ2 block -6.3.
Cc1ccc(C(=O)NCCCc2ccccc2)c(Cl)c1 was read as KCNQ2 block inactive.
For Cc1ccc(COc2cccc3c2CCN(Cc2ccc(F)cc2)C3=O)cc1 the results were KCNQ2 block inactive.
Screening C=CCOC(=O)C1=C(C)NC(SCC(=O)OCC)=C(C#N)C1c1ccc(O)c(OC)c1 (centres undefined) returned KCNQ2 pot inactive and KCNQ2 block -8.14.
For O=C(NC(=S)N1CCc2ccccc21)c1ccccc1Br the results were KCNQ2 pot 13.9 and KCNQ2 block inactive.
`COc1ccccc1N1CCN(C(=O)c2cc3c(s2)-c2ccccc2OC3)CC1` gave KCNQ2 block inactive.
`COC(=O)c1c(-c2ccc(C)cc2)csc1NC(=O)Cc1ccc(OC)c(OC)c1` gave KCNQ2 pot inactive and KCNQ2 block -6.77.
For COc1ccc(C2NN=C(c3c[nH]c4ccccc34)C2O)cc1 (centres undefined) the results were KCNQ2 block inactive.
`COC(=O)/C(C#N)=C/c1c(-c2ccccc2)nc2n1CCS2` gave KCNQ2 block inactive.
`CC(NCc1ccc(OCc2ccc(Cl)cc2)cc1)C(O)c1ccccc1` (centres undefined) gave KCNQ2 block inactive.
Screening Cc1cc(C)n(-c2nc3ccccc3c(=O)n2OCc2ccc(F)cc2)n1 returned KCNQ2 block inactive.
Screening O=C(CC1CCCCC1)Nc1ccc(-c2ccc3nncn3n2)cc1 returned KCNQ2 pot inactive and KCNQ2 block inactive.
For Cc1cc(Cl)c(S(=O)(=O)NC2CCCC2)cc1OCC(=O)NC1CCCCC1 the results were KCNQ2 pot inactive and KCNQ2 block inactive.
CCOC(=O)c1ccccc1NC(=O)C1CCN(c2ncnc3sc(C)c(C)c23)CC1 was read as KCNQ2 pot inactive and KCNQ2 block -5.97.
C[C@@H]1C=C(C(=O)N2CCN(Cc3ccccc3)CC2)O[C@H](OCc2ccc(CO)cc2)C1 was read as KCNQ2 block inactive.
Screening CCOc1ccc(-c2cc(N3C(=O)Nc4ccccc4N3O)n[nH]2)cc1 returned KCNQ2 pot inactive and KCNQ2 block inactive.
For Cc1ccc(N2C(=O)c3ccccc3C2=O)nc1 the results were KCNQ2 block inactive.
Screening O=S(=O)(c1ccccc1)N1CCN=C1SCc1c(F)cccc1Cl returned KCNQ2 pot inactive and KCNQ2 block -6.3.
Screening CC(C)(C)c1cc(C(=O)Nc2ccc(F)cc2)n(Cc2ccc(F)cc2)n1 returned KCNQ2 pot inactive and KCNQ2 block -5.9.
Cc1cccc(/C=N\NC(=O)c2ccc(Cl)cc2)c1O was read as KCNQ2 pot inactive and KCNQ2 block inactive.
CC(C)CNC(=O)c1nc(-c2ccccc2)n(-c2ccccc2)n1 was read as KCNQ2 block inactive.
Screening Cc1cc(C)cc(C(=O)O/N=C(\N)c2ccc(Br)cc2)c1 returned KCNQ2 pot inactive and KCNQ2 block -6.8.
Screening Cc1ccc2nc(C)c(C)nc2c1N returned KCNQ2 pot inactive and KCNQ2 block inactive.
Screening Cc1cc(C)n2nc(NCc3cccc(Br)c3)nc2n1 returned KCNQ2 pot inactive and KCNQ2 block -6.7.
O=C(O)COc1ccc(/C=C/c2nc(-c3ccccc3O)n[nH]2)cc1 was read as KCNQ2 pot inactive and KCNQ2 block inactive.
For CC1(C)CC(=O)/C(=N/Nc2ccc(Cl)cc2)CO1 the results were KCNQ2 block inactive.
Screening Cc1nc2cc(C(=O)O)ccc2n1C1CCCCC1 returned KCNQ2 pot inactive and KCNQ2 block inactive.
`O=C(Cn1nc(-c2cccc(Cl)c2)ccc1=O)Nc1ccccc1Br` gave KCNQ2 pot inactive and KCNQ2 block inactive.
`COc1ccc(C(CNC(=O)CCOc2ccccc2)N(C)C)cc1` (centres undefined) gave KCNQ2 block inactive.
For CCCCn1cnc2sc(-c3ccccc3)cc2c1=O the results were KCNQ2 pot inactive and KCNQ2 block inactive.
`O=C(COC(=O)c1ccccc1Nc1ccccc1)Nc1ccccc1` gave KCNQ2 pot 5.81 and KCNQ2 block inactive.
Screening O=c1cc(-c2ccccc2)c2c(O)cc(O)cc2o1 returned KCNQ2 pot inactive and KCNQ2 block inactive.
